Inconclusive results are not listed. Active and inactive are the calls of the source. Calls come from the whole dose curve; as a rule, active = well fitted inhibition curve with a large enough effect; inconclusive = small, poorly fitted or top-dose-only effect; inactive = flat fitted curve, though single readings scatter.
Assays:
[1] = tested on: CRL-7250; experiment: Cytotoxic Profiling of Annotated Libraries Using Quantitative High-Throughput Screening (AID 1296008); settings: Five cell lines viability, CellTiter-Glo ATP luminescence, 48-72 h; max response: active compounds read low; note: potency is the fitted concentration of half-maximal effect; for max response: % is set by controls: 0 for no effect and ±100 for the full control effect
Summary of the method: (§1)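 Cytotoxicity was measured as CellTiter-Glo ATP luminescence, read after 10 min at room temperature. Compound treatment of the cells lasted 48 or 72 hr at 37 degrees Celsius in a qHTS format.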

[2] = tested on: HEK293; experiment: as above; settings: Five cell lines viability, CellTiter-Glo ATP luminescence, 48-72 h; max response: active compounds read low
Summary of the method: as §1

[3] = tested on: HaCat; experiment: as above; settings: Five cell lines viability, CellTiter-Glo ATP luminescence, 48-72 h; max response: active compounds read low
Summary of the method: as §1

[4] = tested on: PC26; experiment: qHTS profiling for inhibitors of Plasmodium falciparum proliferation (AID 504749);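 note: 0% = DMSO vehicle and full inhibition = artemisinin control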; settings: P. falciparum in erythrocytes, SYBR Green DNA, 72 h; series mostly up to 28.7 µM
Summary of the method: (§2)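 SYBR Green fluorescence of parasite DNA, read after lysis and overnight dark incubation, measured growth over 72 h in erythrocyte culture at 0.3% parasitemia and 2.5% hematocrit. Data normalised to DMSO and 0.29 uM artemisinin, with plate-drift correction.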

[5] = tested on: PC49; experiment: as above; settings: P. falciparum in erythrocytes, SYBR Green DNA, 72 h; series mostly up to 28.7 µM
Summary of the method: as §2

[6] = tested on: SC27B; experiment: as above; settings: P. falciparum in erythrocytes, SYBR Green DNA, 72 h; series mostly up to 28.7 µM
Summary of the method: as §2

[7] = tested on: TAB109; experiment: as above; settings: P. falciparum in erythrocytes, SYBR Green DNA, 72 h; series mostly up to 28.7 µM
Summary of the method: as §2

[8] = tested on: TAB113; experiment: as above; settings: P. falciparum in erythrocytes, SYBR Green DNA, 72 h; series mostly up to 28.7 µM
Summary of the method: as §2

[9] = tested on: TAB165; experiment: as above; settings: P. falciparum in erythrocytes, SYBR Green DNA, 72 h; series mostly up to 28.7 µM
Summary of the method: as §2

[10] = tested on: W2; experiment: as above; settings: P. falciparum in erythrocytes, SYBR Green DNA, 72 h; series mostly up to 28.7 µM
Summary of the method: as §2
Note: nearly all actives have a fitted effect of over 60% in size.

CN1CCCC1CCOC(c1cc2nccc(C(=O)O)c2[nH]1)c1ccccc1Cl (configuration not stated)
inactive: outcome [1] | max response [2] 1.78% | max response [3] -3.9%

Cc1sc2ccccc2c1CC1=NCCN1
inactive: Potency [4] | Potency [5] | Potency [6] | Potency [7] | Potency [8] | Potency [9]

CC(C)C1(OO)C=C2C(=O)CC3C(C)(C(=O)O)CCCC3(C)C2CC1 (configuration not stated)
inactive: max response [1] -0.339% | max response [2] 2.31% | outcome [3]

CCc1[nH]c2ccc(OC)cc2c1CCN(C)C
inactive: max response [1] 2.45% | max response [2] -15.9% | max response [3] 1.59%

CN1[C@H]2C[C@H](OC(=O)[C@H](CO)c3ccccc3)C[C@@H]1[C@@H](O)C2
inactive: max response [1] -1.08% | outcome [2] | outcome [3]

O=C1C2CC=CCC2C(=O)N1SC(Cl)(Cl)Cl (configuration not stated)
inactive: Potency [4] | Potency [5] | Potency [6] | Potency [7] | Potency [8] | Potency [9]

COC1=CC=C2[C@H]3Cc4ccc(OC)c5c4[C@@]2(CCN3C)[C@H]1O5
inactive: Potency [4] | Potency [5] | Potency [6] | Potency [7] | Potency [8] | Potency [9]

CO[C@@H]1[C@H](O)[C@@H](O[C@@H]2C[C@H]3CC[C@@H]4C(CC[C@]5(C)[C@@H](C6=CC(=O)OC6)CC[C@]45O)[C@@]3(C)[C@H](O)C2)O[C@H](C)[C@@H]1O[C@@H]1O[C@H](CO)[C@@H](O)[C@H](O)[C@H]1O (some centres not stated)
active: Potency [1] 109 nM | Potency [2] 343 nM | Potency [3] 769 nM

C=CC(C)(C)c1[nH]c2cccc3c2c1C[C@@H]1[C@@H]3[C@@H](OC(C)=O)[C@H](C)CN1C
inactive: max response [1] -2.45% | outcome [2] | outcome [3]

CCN1CC2(COC)C3[C@@H](OC)C4C1C3(C1C[C@]3(O)[C@H](OC(=O)c5ccccc5)C1[C@]4(OC(C)=O)[C@@H](O)[C@@H]3OC)[C@H](OC)C[C@H]2O (some centres not stated)
inactive: max response [1] -8.46% | max response [2] -1.66% | max response [3] 3.92%

C[C@]12CC[C@@H](O)C[C@H]1CC[C@@H]1[C@@H]2CC[C@]2(C)C(=O)CC[C@@H]12
inactive: max response [1] -3.83% | max response [2] -17.8% | max response [3] -0.89%

CN[C@H]1[C@H](O)[C@H](O[C@@H]2[C@@H](O)[C@H](O[C@H]3O[C@H]([C@H](C)O)[C@@H](O)[C@H](O)[C@H]3N)[C@@H](N)C[C@H]2N)OC[C@@]1(C)O
inactive: outcome [1] | max response [2] -1.94% | outcome [3]

COc1ccccc1CN[C@H]1C2CCN(CC2)[C@H]1C(c1ccccc1)c1ccccc1
inactive: outcome [1] | max response [2] -17% | outcome [3]

N#C[C@@H](O[C@@H]1O[C@H](CO[C@@H]2O[C@H](CO)[C@@H](O)[C@H](O)[C@H]2O)[C@@H](O)[C@H](O)[C@H]1O)c1ccccc1
inactive: max response [1] 3.46% | max response [2] 4.21% | outcome [3]

CC(=O)OC1CC(O)C(C)(C)C2CC(OC(C)=O)C3(C)C(CCC4(C)C(c5ccoc5)C(=O)C5OC543)C12C (configuration not stated)
inactive: max response [1] -0.447% | max response [2] -14.4% | max response [3] -11.6%

COC1CC(OC2CCC3(C)C(=CCC4C3CCC3(C)C(C(C)OC5OC(COC6OC(CO)C(O)C(O)C6O)C(O)C(O)C5O)CCC43O)C2)OC(C)C1OC1OC(C)C(O)C(OC)C1O (configuration not stated)
inactive: max response [1] -7.32% | max response [2] -6.75% | outcome [3]

C[C@H]1CC[C@@H]2[C@@H](C)[C@H]3[C@H](C[C@H]4[C@@H]5CC=C6CC(O[C@@H]7O[C@H](CO)[C@H](O)[C@H](O[C@@H]8O[C@H](CO)[C@@H](O)[C@H](O)[C@H]8O)[C@H]7O[C@H]7O[C@@H](C)[C@H](O)[C@@H](O)[C@H]7O)CC[C@]6(C)[C@H]5CC[C@]34C)N2C1 (some centres not stated)
inactive: Potency [4] | Potency [5] | Potency [6] | Potency [7] | Potency [8] | Potency [9]

c1ccc2cc(CC3=NCCN3)ccc2c1
inactive: Potency [4] | Potency [5] | Potency [6] | Potency [7] | Potency [8] | Potency [9] | Potency [10]

CCC1(c2ccccc2)C(=O)NC(=O)N(C(=O)c2ccccc2)C1=O (configuration not stated)
inactive: Potency [4] | Potency [5] | Potency [6] | Potency [7] | Potency [8] | Potency [9]

CC(=O)OC1CN2CCC1CC2 (configuration not stated)
inactive: Potency [4] | Potency [5] | Potency [6] | Potency [7] | Potency [8] | Potency [9] | Potency [10]

[O]=[Cr](=[O])([OH])[O][Cr](=[O])(=[O])[OH]
inactive: Potency [4] | Potency [5] | Potency [6] | Potency [7] | Potency [8] | Potency [9] | Potency [10]

ClC(Cl)(Cl)Cl
inactive: Potency [4] | Potency [5] | Potency [6] | Potency [7] | Potency [8] | Potency [9] | Potency [10]

From PubChem BioAssay (NCATS)
